± gives the standard deviation of the averaged measurements. Over roughly 25,000 sequences, “ln(normalized median fluorescence intensity)” has its median near 8.9; the highest 2% begin near 10. The sample holds the highest values, similar sequences and a random draw of the others, so the mix is not that of the screen.
system: PfAP2-LT AP2 domain (GST-tagged); assay: gcPBM binding intensity (ln(normalized median fluorescence intensity)); higher = stronger DNA binding
Summary of the method: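 Using an Agilent 4 × 180k array, primer-extended double-stranded 36-bp intergenic genomic probes and negative controls were exposed for 1 h to GST-fused P. falciparum DNA-binding domains expressed in E. coli. Binding was carried out in 1× PBS with 1% milk, 0.2 mg/ml BSA, 0.5% salmon testes DNA and 0.03% Triton X-100, and protein was detected with Alexa488 anti-GST antibody and a 488 nm scan. Binding intensity is the highest Masliner-normalised natural-log median intensity across replicate spots of either probe orientation.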

Sequence | gcPBM binding intensity (ln)
AAATTATAATATAATACACACATAAAAAAAAAAAAA [CACACA_site7] | 8.93 ± 0.47
ATTTTTTTTATTTTTTATATAATTTTTTTATATTAT [CACACA_negctrl_site1521] | 8.69 ± 0.5
AACTTTTAGAAGAACACACACATATAGATTATGACC [CACACA_site6256] | 9.24 ± 0.33
AACACATACAGACACACACACAAAAAAAAAAAAAAA [CACACA_site6322] | 9.58 ± 0.78
ACATATATTATTATATGTACATATATTAATTATATA [XGTACX_site3400] | 8.66 ± 0.28
TATATACATATATACACACACATATATATATATATA [CACACA_site2805] | 9.905 ± 0.0071
TCATTCATATGTTACACACACACACCCACATAAAAA [CACACA_site3245] | 9.8 ± 0.23
CATTTTGTAAGATATGCACACATGGATCATATTTTA [CACACA_site423] | 8.95 ± 0.34
CTAAAATACAGACACACACACACATATATATATATA [CACACA_site4150] | 10.07 ± 0.021
TTAAAAAAATATAATACACACCAAAAATATGCACAT [CACACA_site5209] | 9.03 ± 0.38
GGATATATTATATGTACACACACATATAAGGGATTA [CACACA_site7884] | 9.34 ± 0.31
TGAAAAAAAAAATACACACACGAGTTGTTATACATA [CACACA_site7486] | 9.09 ± 0.43
TACATATAAAAGTACACACACACACCCATATATATA [CACACA_site941] | 10.1 ± 0.3
TTTAATTTGTTATACACACACAAAAAAAATTATAAA [CACACA_site3937] | 8.93 ± 0.46
ATAAAAAAAAGACACACACACATATATATATATATA [CACACA_site3073] | 10.2 ± 0.18
TGGGAAGGGTGGGAAACTTTATCAAAAACTTATTAC [GTGCAC_negctrl_site16] | 8.98 ± 0.24
AAAAAAAAAAAAAACACACACATACACCCAAAAATG [CACACA_site4223] | 9.66 ± 0.24
AAAGGATATGGACACACACACACATATATATATATA [CACACA_site8686] | 10.5 ± 0.15
AAAAGTTATAGACACACACACATATAAATATAGATT [CACACA_site6617] | 9.57 ± 0.3
TCTTTATCTTCTTATACACACATTTATTAAAAAAAA [CACACA_site445] | 8.55 ± 0.4
TTACACAAGGATAAAAACATATGTATGATTATATAT [CACACA_negctrl_site654] | 8.89 ± 0.47
CAAAGGGAAATTAACACACACATATTTATATTTATA [CACACA_site7202] | 9.2 ± 0.47
AAAAAAAGAAAAAAAACACACACAAATATAAATAAA [CACACA_site8309] | 9.46 ± 0.39
TATTAATACAGACACACACACACACCCAATAAAATA [CACACA_site243] | 10.29 ± 0.05
ATAATAAATGATAGCACACATATGTACATAAATACA [CACACA_site4634] | 9.24 ± 0.31
TTTTGAAGCTTTAAAACATATATATATATATATATA [CACACA_negctrl_site184] | 9.75 ± 0.41
TATTAAAGATACTCGGTATAAATAAATTTTAATGTG [XGTACX_negctrl_site239] | 8.54 ± 0.52

Sequence | gcPBM binding intensity (ln)
ACATATTATATATGTGTGCACATATATATATATTTA [GTGCAC_site9591] | 9.7 ± 0.33
AAAGGATATAGACACACACACACATATATATATATA [CACACA_site2200] | 10.3 ± 0.32
ATATATATATATGTCTGTACATAAAAAATAATAAAT [XGTACX_site3122] | 8.975 ± 0.064
AAAAGAAAAAGAAAAACACACATAAATATAAATATA [CACACA_site1879] | 8.93 ± 0.64
TTAGTTATTAAAAAAAGTACATAAGTAGATATCATC [XGTACX_site8712] | 8.7 ± 0.45
AAAAAGATAAAATATACATGCATATATAATATACAT [TGCATGCA_site488] | 8.94 ± 0.4
TATATTAAGAAACACACACACATATATATATATATA [CACACA_site1609] | 9.82 ± 0.23
TACAAAATGGGGAACACACACATATATAAATAAATA [CACACA_site7751] | 9.6 ± 0.63
ATATATATATATATATGTACATATGTCAACTGTCTA [XGTACX_site8636] | 10.1 ± 0.43
GCACAAATATATATATATATATATATATATATATAT [GTGCAC_negctrl_site661] | 10.2 ± 0.12
TATTAATACAGACACACACACACACTAATTAAAATA [CACACA_site7967] | 9.96 ± 0.2
CTGATATATAGATGTAGTACATAAAAATGACGAATT [XGTACX_site5612] | 8.99 ± 0.47
GAATAAAAATTTTAATGTACATATTTTTTATTTATA [XGTACX_site8935] | 8.41 ± 0.49
TAGATACATACACGCACACACATATATAAATAAATA [CACACA_site6157] | 9.68 ± 0.35
TTCGTTATATTTTGATGTACTGATTCATATATATAT [XGTACX_site1835] | 9.09 ± 0.42
AAACATAAGAGACACACACACATATATAAATAAATA [CACACA_site7674] | 9.79 ± 0.38
TTATATATATTTAAAAAAATAACATAAATAAATAAA [CACACA_negctrl_site347] | 8.29 ± 0.52
TACATACATAAACACACACACACATATATATATATA [CACACA_site8953] | 10.2 ± 0.23
AAAAAAATATATATATATATATATATATATATATAT [TGCATGCA_negctrl_site7] | 9.605 ± 0.064
AGTAGTCTGGAGAAATGTACACAGTATCTGGTAGCT [XGTACX_site4871] | 8.86 ± 0.44
AAAATTTATAAAAGCACACAAAATAAAAAAAAATGA [CACACA_site1491] | 8.88 ± 0.46
TGAACAGACGAGCACACACACACATATATATATATA [CACACA_site1019] | 10.3 ± 0.2
ATAGGTGAATACTAATATAAATTCAAGAGGGAAAAG [CACACA_negctrl_site720] | 8.9 ± 0.55
TACAATAAGGATAAGTGTACATATGTGCATACATAT [XGTACX_site7188] | 8.96 ± 0.35
TACAGACATACATACACACATACATATATATATATA [CACACA_site1940] | 9.82 ± 0.34
AAATATATTATAAATTGTACGTTTATATATATTATT [XGTACX_site5110] | 8.69 ± 0.47
CCATAAAAAGGATACACACACACACGCACATATATA [CACACA_site6550] | 9.92 ± 0.11

Reference: the supplement of paper PMC11417369
